Mtb FBA inh = Mtb fructose-bisphosphate aldolase inhibition. AID 588726. P9WQA3. purified M. tuberculosis FBA, fluorescence read-out. inhibition, % at 1 µM. 2.3% of 360,000 active; in the data active = inhibition above about 27%;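 also: 0% = vehicle and 100% = reference inhibitor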
Target sequence (P9WQA3 whole entry, looked up): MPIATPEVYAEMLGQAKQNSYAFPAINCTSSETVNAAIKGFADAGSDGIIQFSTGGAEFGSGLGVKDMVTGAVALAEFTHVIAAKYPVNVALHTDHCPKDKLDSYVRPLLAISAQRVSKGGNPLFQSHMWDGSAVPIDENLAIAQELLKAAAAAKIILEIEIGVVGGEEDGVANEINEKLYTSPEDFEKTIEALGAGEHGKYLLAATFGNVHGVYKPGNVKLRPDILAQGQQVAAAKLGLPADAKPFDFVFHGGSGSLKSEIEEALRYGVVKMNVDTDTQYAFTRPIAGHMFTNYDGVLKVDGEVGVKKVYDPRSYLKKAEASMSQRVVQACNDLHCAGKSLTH
GDH-TPI inh = counter-screen for M. tuberculosis FBA inhibitors: GDH-TPI coupled enzymes. GDH-TPI coupled enzyme counterscreen, NADH absorbance. inhibition, % at 4.8 µM. 1.2% of 360,000 active; in the data active = inhibition above about 30%;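 also: 0% = DMSO wells and 100% = wells lacking the enzyme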
PrP 5UTR inh = suppresses PrP 5' UTR mRNA reporter expression | inhibition, % (concentration not given with the values) | 0.35% of 340,000 active | cell-based PrP 5' UTR mRNA reporter, plate reader; in the data active = inhibition above about 52%; also: 0 = median of the neutral control wells
PrPC TRFRET = inhibitors of human cell surface prion protein PrPC; P04156; TR-FRET read-out; inhibition, % at 13.8 µM; 0.43% of 370,000 active; in the data active = inhibition above about 24%; also: 0% = median of the test wells and 100% = reference compound wells
Yp Topo-I inh = inhibitors of Yersinia pestis topoisomerase I; Y. pestis Topo-I cleavage product accumulation, plate reader; activity, % at 10 µM; 0.064% of 360,000 active; in the data active = activity above about 50%, passing the limit was not always enough; inconclusive = no clear call, values can overlap the other calls
Mtb hypoxia inh = reduces hypoxia-regulated biosensor signal in M. tuberculosis; 0.1% of 300,000 active; M. tuberculosis hypoxia-regulated fluorescent reporter, fluorescence; fluorescence inhibition, % (test concentration not listed); AID 1159583; in the data active = fluorescence inhibition mostly above about 23%, no sharp cut-off; inactive = mostly below about 17%
* = called active by the depositor; ? = inconclusive; · = no result given; + = active, no number. An excerpt weighted towards active compounds, which were near 3.8% of everything screened.

SMILES	Mtb FBA inh	GDH-TPI inh	PrP 5UTR inh	PrPC TRFRET	Yp Topo-I inh	Mtb hypoxia inh
CCOc1cc(/C=N/Nc2ncnc(Cl)c2N)ccc1O	-3.3	33.5*	-65.8	-13.1	-0.5	·
CCc1ccc(C=C2C(=O)N(C)C(=S)N2CC(=O)OC)s1	·	·	·	·	·	2.6
C#CCOCCOCCOCCNc1nc(N2CCOCC2)nc(N2CCN(C(=O)C(CCCCN)n3cc(CCC(=O)O)nn3)CC2)n1 (stereo unspecified)	·	·	·	·	·	13.4
COCCNc1oc(-c2ccc(Cl)cc2)nc1C#N	+	37.0*	-90.7	7.2	-5.8	3.9
CCOP(=O)(OCC)c1nc(-c2cccc3ccccc23)oc1NCc1ccccc1	+	9.9	-4.8	-7.5	-1.8	7.0
CC1CN(C(C)CO)C(=O)c2cccc(NC(=O)CCC(F)(F)F)c2OC1CN(C)CC1CCCCC1 (stereo unspecified)	·	·	·	·	·	0.5
CCOC(=O)c1cc2c(=O)n3ccccc3nc2n(CCCOC)c1=NC(C)=O	+	18.6	-8.4	-21.5	-7.6	-0.8
COc1ccc2ccccc2c1C=NNC(=O)c1ccc([N+](=O)[O-])cc1	·	·	·	·	·	5.1
O=Cc1sc(=NS(=O)(=O)c2ccccc2)n(CCCCl)c1Cl	·	·	·	·	·	0.1
Cn1nc(C(=O)N2CCN(S(=O)(=O)c3ccccc3)CC2)c2ccccc2c1=O	106.9*	-1.2	-17.6	3.2	-7.7	5.5
CCOC(=O)NN=Cc1cn(CCCOc2ccc(C)cc2)c2ccccc12	·	·	·	·	·	9.5
CCOC(=O)c1sc(=NC(=O)c2ccco2)n(C)c1C	1.4	37.8*	-102.8	3.3	-11.8	12.1
COC(=O)C1=C(c2ccc(OC)c(OC)c2)CC2CCC1N2C(=O)NC1CCCCC1 (stereo unspecified)	·	·	·	·	·	3.6
O=C(CCCOc1ccccc1)Nc1ccc(S(=O)(=O)N2CCOCC2)cc1	3.6	-1.2	-4.4	14.1	-6.5	17.3
CCCCN1Cc2c(nc3cc(-c4ccco4)[nH]n3c2=O)C1=O	142.5*	6.1	-1.6	-2.1	-4.3	·
COc1ccc(/C=C2/SC(=S)N(CCC(=O)O)C2=O)cc1	-6.0	11.3	62.8*	-8.0	2.3	5.0
CC1CCCN(Cc2cnc(Cl)s2)C1 (stereo unspecified)	-1.2	6.0	-19.2	2.2	1.1	·
CN1/C(=C\C=Nc2cc(S(=O)(=O)N3CCOCC3)ccc2N2CCOCC2)C(C)(C)c2ccccc21	-6.5	40.9*	-18.4	4.2	24.7	3.8
Cc1ccc(S(=O)(=O)N2CCN(C(=O)c3cc4c(s3)CCCC4)CC2)c(C)c1	-1.6	3.2	·	-5.5	34.2	8.4
Cc1cc(N2CCN(c3ccccn3)CC2)n2cc(-c3ccccc3)nc2n1	18.3	8.2	-3.2	-6.6	11.3	-3.4
COc1cccc(-c2nnc(-c3ccc(C)o3)o2)c1	178.7*	0.9	-26.5	5.2	11.1	16.0
COc1ccc(-c2nc(C#N)c(NCCN(C)C)o2)cc1	123.2*	10.9	-29.1	0.5	-1.2	7.2
OC(c1ccc(Cl)c(F)c1)c1ncc(-c2cccc3ccccc23)[nH]1 (stereo unspecified)	19.8	3.1	·	-2.7	1.8	·
O=C(Cc1cccc2ccccc12)NN=Cc1ccc(Sc2nc3ccccc3s2)o1	·	·	·	·	·	12.3
CCCC=C1CCCOC(C(=O)NCCNCCO)(C(F)(F)F)C1 (stereo unspecified)	·	·	·	·	·	17.2
SMILES	Mtb FBA inh	GDH-TPI inh	PrP 5UTR inh	PrPC TRFRET	Yp Topo-I inh	Mtb hypoxia inh
CCOC(=O)/C(C#N)=C1/C=CN(c2ccccc2)C=N1	0.0	38.3*	-19.6	-16.4	-0.9	·
CN(C)S(=O)(=O)c1cccc(-c2cn3cccnc3n2)c1	173.0*	6.1	-14.9	-3.7	-0.3	8.8
Cn1c(C(C#N)C(=O)c2ccco2)nc2ccccc21 (stereo unspecified)	3.6	32.8*	-37.1	3.8	-0.1	·
Cc1ccc2ncnc(Nc3ccccc3)c2c1	3.5	11.4	-4.7	5.5	-2.5	-3.2
O=C1C2C3C=CC(C4CC34)C2C(=O)N1N=Cc1c[nH]c2ccccc12 (stereo unspecified)	·	·	·	·	·	-2.4
CC(C)(C)C(=O)Nc1ccc(Sc2ccc([N+](=O)[O-])cc2)cc1	-0.9	22.1	1.2	-0.1	-9.1	0.2
COC(=O)c1ccc(C(=O)OC)c(NC(=O)Oc2ccccc2)c1	154.5*	5.2	-63.5	-4.2	6.5	·
COc1cc(OC)cc(C(=O)Nc2nc3ccc(S(C)(=O)=O)cc3s2)c1	2.0	29.8	-27.3	-4.1	-6.0	-4.6
COc1ccc(S(=O)(=O)Nc2nc3ccccc3nc2NCC2CCCO2)cc1 (stereo unspecified)	27.1*	24.5	-7.3	-3.9	14.2	14.8
Cc1ccc(-c2nc3nc4ccccc4nc3n2Cc2ccco2)cc1	13.6	46.0*	-118.4	-6.0	11.9	·
CC1CCC/C(=C\c2ccccc2)C1=NO (stereo unspecified)	·	·	·	·	·	5.9
CC1CCCCC1=NNS(=O)(=O)c1ccc(Br)cc1 (stereo unspecified)	·	·	·	·	·	13.1
O=C(/C=C/c1ccc(Cl)cc1)N(c1ccccn1)C1CCCCC1	-7.9	4.7	-0.8	-0.6	27.1	13.8
O=C(NC1CCCC1)C(c1ccccn1)N(C(=O)c1csnn1)c1ccccc1 (stereo unspecified)	-0.2	-4.0	-27.4	1.7	3.6	2.9
CCN(CC)S(=O)(=O)c1ccc(N/N=C/c2cccnc2)nc1	0.1	72.8*	-9.5	1.6	3.7	·
NS(=O)(=O)c1ccc(NC(=S)NC(=O)/C=C/c2cccs2)cc1	-2.1	12.9	-0.9	-4.9	3.5	0.2
COC(=O)C1=C(c2cccc(OC)c2OC)CC2CCC1N2C(=O)NCc1ccc(F)cc1 (stereo unspecified)	·	·	·	·	·	0.0
Cc1cc(OCC(=O)OC(C)(C)C)c2c3c(c(=O)oc2c1)CCC3	2.1	3.7	4.4	-3.6	2.7	-7.5
COc1ccc(/C=C/C(=O)C2(O)CCCCC2)cc1	-0.4	38.8*	-25.2	-7.2	11.2	21.4
CC(O)C(=O)C1=Nc2c(nc(N)[nH]c2=O)NC1 (stereo unspecified)	·	·	·	·	·	5.9
c1ccc(CCNc2ncnc3ccccc23)cc1	-5.1	0.6	-66.7	18.7	-5.6	4.8
Nc1c(Cl)ncnc1N/N=C/c1cccnc1	2.0	40.1*	-29.4	-11.7	-4.8	·
CCCn1c(=NC(=O)c2c(-c3c(F)cccc3Cl)noc2C)c(C(=O)OCC)cc2c(=O)n3ccccc3nc21	·	·	·	·	·	9.4
Cc1cc(/C=C(\C#N)C(N)=O)c(C)n1-c1ccc(N2CCOCC2)c([N+](=O)[O-])c1	-2.5	37.8*	-7.8	0.7	-7.8	-0.6
COc1cc2cc(C(=O)N3CCN(Cc4ccc5c(c4)OCO5)CC3)c(=O)oc2cc1OC	+	16.9	-12.4	-6.5	-0.2	0.8
O=C(O)COc1ccccc1C=NNc1ccc(S(=O)(=O)N2CCOCC2)cc1[N+](=O)[O-]	·	·	·	·	·	21.9
COc1cc(C=O)ccc1OC(=O)Nc1ccccc1	0.8	51.7*	-30.4	4.0	1.7	·
O=C(Cc1ccc(F)cc1)NN=Cc1ccc(-c2ccc(Cl)c(C(=O)O)c2)o1	·	·	·	·	·	4.6

High-throughput results as filed in PubChem BioAssay.
